Structures are written as SMILES. Records with an inconclusive call do not appear. Activity calls are given as the source filed them. Calls follow the shape of the dose curve; as a rule, active = well fitted activation curve with a large enough effect; inconclusive = small, poorly fitted or top-dose-only effect; inactive = no such curve, though single readings can be large or run the other way.

In PubChem BioAssay (NCATS) one finds activation and Potency data, which are given here for 35 molecules.
Potency is read from the fitted curve at half-maximal effect.

Sequence of Cellular tumor antigen p53 (Homo sapiens) (P04637 whole entry, looked up): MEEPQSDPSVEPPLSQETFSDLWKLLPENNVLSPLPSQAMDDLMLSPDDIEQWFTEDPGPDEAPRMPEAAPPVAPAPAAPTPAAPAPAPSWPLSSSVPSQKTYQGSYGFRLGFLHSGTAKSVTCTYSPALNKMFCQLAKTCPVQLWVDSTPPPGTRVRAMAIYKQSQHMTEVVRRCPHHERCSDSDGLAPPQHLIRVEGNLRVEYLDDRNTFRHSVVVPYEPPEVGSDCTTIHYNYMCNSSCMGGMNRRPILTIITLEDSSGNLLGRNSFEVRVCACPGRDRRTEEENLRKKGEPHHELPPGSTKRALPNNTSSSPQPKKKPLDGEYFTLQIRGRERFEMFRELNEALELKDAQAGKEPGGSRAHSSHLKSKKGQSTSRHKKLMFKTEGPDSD

This experiment deals with Cellular tumor antigen p53 (Homo sapiens) (UniProt P04637). As to the kind of experiment: Primary qHTS for small molecule compounds that upregulate eGFP-tagged delta133p53alpha (in N-terminal) cells. (AID 2060322). Also: nearly all actives have a fitted effect of over 75% in size.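 As to activation: series mostly up to about 56 µM; 0% = DMSO vehicle and 100% = reference activator.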 The note with it: NCI-H358 eGFP-delta133p53alpha fluorescence, 24 h; activation: active compounds read high. In outline:
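NCI-H358 cells pre-induced 24 h with 10 ng/ml doxycycline to express N-terminal eGFP-delta133p53alpha, then dosed 24 h at 37C without doxycycline; fixed, Hoechst-stained, GFP intensity by laser scanning cytometry, normalized to DMSO (0%) and 57.5 uM 5-azacytidine (100%).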
On the technique in general: In qHTS, concentration-response curves come from the screen itself.
As to `C#CC1(O)CCC2C3CCC4=CC(=O)CCC4=C3C=CC21C` (stereo not given), the activation was -16.3% (inactive). Still for that read-out and setting: the result for `O=[N+]([O-])c1ccc2nc(N3CCNCC3)ccc2c1` reads -42.9% (inactive); that for `C=CCN1CC[C@]23c4c5ccc(O)c4O[C@H]2[C@@H](O)CC[C@@]3(O)[C@H]1C5`, 4.33% (inactive). The same measure, in the same setting: for `O=[N+]([O-])c1cc(O)c(O)c([N+](=O)[O-])c1` the value was -0.323% (inactive).

For `CC[C@@H]1C[C@H]2CC[C@H](O2)[C@H](C)C(=O)O[C@@H](C)C[C@@H]2CC[C@@H](O2)[C@@H](C)C(=O)O[C@H](CC)C[C@H]2CC[C@H](O2)[C@H](C)C(=O)O[C@@H](C)C[C@@H]2CC[C@@H](O2)[C@@H](C)C(=O)O1`, the Potency was 6.3 µM (active). For the molecule `CC(=O)OC12C(O)C(C)C3(O)C4C=C(C)C(=O)C4CC(CO)=CC3C1C2(C)C` (stereo not given), the activation was -3.05% (inactive).

As for `CN(C(=O)C(c1ccccc1)c1ccccc1)[C@H](CN1CC[C@H](O)C1)c1ccccc1`, the activation is 14.8% (inactive).

With `CCOC(=O)c1ncn2c1[C@@H]1CCCN1C(=O)c1cc(OC)ccc1-2`, the activation was 2.15% (inactive). As for `N#C[C@@H](O[C@@H]1O[C@H](CO[C@@H]2O[C@H](CO)[C@@H](O)[C@H](O)[C@H]2O)[C@@H](O)[C@H](O)[C@H]1O)c1ccccc1`, the activation was -19.6% (inactive).

As to `N#Cc1ccccc1-c1cc(-c2ccccn2)cn(-c2ccccc2)c1=O`, the activation was 10.5% (inactive). On the same count and under the same terms, the result for `CC/C=C/C=C/C1(C)OC(OC)=C(C(=O)C2C(C)C(=O)c3cc(OC)c(O)c(O)c3C2(C)O)C1=O` (stereo not given) reads 0.893% (inactive); that for `CCN1C[C@]2(OC(=O)c3ccccc3NC(C)=O)CC[C@H](OC)[C@@]34[C@@H]2C[C@@H]([C@@H]13)[C@@]1(O)C[C@H](OC)[C@H]2C[C@@H]4[C@]1(O)[C@H]2OC`, -6.68% (inactive); that for `CN1CCCCC1Cn1cc(C(=O)c2cc([N+](=O)[O-])ccc2I)c2ccccc21` (stereo not given), 23.9% (inactive). On the same count and under the same terms, for `COc1cc2c(cc1O)C1(C)CCC(O)C(C)(C)C1CC2=O` (stereo not given) the value was -4.58% (inactive); for `CCCCCn1cc(C(=O)Oc2cccc3cccnc23)c2ccccc21`, -4.77% (inactive); for `COC1=C[C@@H]2[C@@H]3Cc4ccc(OC)c(O)c4[C@]2(CCN3C)CC1=O`, 8.33% (inactive). Still for that read-out and setting: the result for `CC(=O)O[C@H]1CC[C@@]2(CI)C(=CC[C@@H]3[C@@H]2CC[C@]2(C)C(=O)CC[C@@H]32)C1` reads 13.7% (inactive); that for `CCCCCn1cc(C(=O)Cc2ccccc2OC)c2ccccc21`, 3.34% (inactive).

With `N#Cc1ccc(N2CCN(C(=O)COc3ccc4[nH]cc(CCN)c4c3)CC2)cc1`, the activation is -4.3% (inactive). Same read-out and setting: for `C=CC(C)(C)c1[nH]c2c(CC=C(C)C)cc(CC=C(C)C)cc2c1C[C@@H]1NC(=O)[C@H](C)NC1=O` the value was 14.3% (inactive). In the case of `CCC1NC(=O)C2C(Cl)C(Cl)CN2C(=O)C(CC)NC(=O)CC(c2ccccc2)NC(=O)C(CO)NC1=O` (stereo not given), the activation was -6.87% (inactive). Same read-out and setting: the result for `CCc1[nH]c2ccc(OC)cc2c1CCN(C)C` reads 8.59% (inactive).

On to `C1=C2CCCN[C@H]2[C@@H]2C[C@H]1[C@H]1CCCCN1C2`, for which the activation is -9.55% (inactive). Regarding `C/C=C(/C)C1C=CC2CC(C)CC(C)C2C1/C(O)=C1\C(=O)NC(CC(C)(O)C(=O)O)C1=O` (stereo not given), the activation was -26% (inactive). Same read-out and setting: the result for `OCCCCC#Cc1cncc(OC[C@@H]2CCN2)c1` reads -1.43% (inactive); that for `CN1[C@@H]2CC[C@H]1CC(OC(=O)C1C=Nc3ccccc31)C2` (stereo not given in full), -7.64% (inactive). Same read-out and setting: the result for `COc1cc(N2CCN(C)CC2)ccc1N` reads 20% (inactive); that for `COc1cc2c(c(OC)c1OC)-c1ccc(SC)c(=O)cc1[C@@H](NC(C)=O)CC2`, 8.33% (inactive); that for `O=C(OC[C@H]1O[C@@H](Oc2ccc(O)cc2CO)[C@H](O)[C@@H](O)[C@@H]1O)c1ccccc1`, 28.6% (inactive). Take `CS[C@]1(CO)C(=O)N2[C@H]3C(=CC=C[C@@H]3O)C[C@@]2(SC)C(=O)N1C`: the activation was -6.11% (inactive). On to `CCCN1CCO[C@H]2c3cc(O)ccc3OC[C@@H]21`, for which the activation was 4.46% (inactive).

As to `CC1CCCC(O)CCC/C=C/c2cc(O)cc(O)c2C(=O)O1` (stereo not given), the activation is 28.2% (inactive). As for `CC1(C)C(=O)N(c2ccc(C#N)c(C(F)(F)F)c2)C(=S)N1c1ccc(C(N)=O)c(F)c1`, the activation is 1.43% (inactive).

In the case of `COc1ccc2c(C(=O)c3ccc(Cl)cc3)c(C)n(CC(=O)O)c2c1`, the activation was -36.8% (inactive). For the molecule `N#Cc1cn([C@@H]2O[C@H](CO)[C@H](O)[C@@H]2O)c2ncnc(N)c12`, the Potency was 0.0757 µM (active).
